The panel holds about 83,000 compounds, 20% with a hit somewhere; the sample as a whole holds those more often.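 Interpretation: 100, growth as untreated; towards 0, rising growth inhibition; 0, no net growth; 0 to -100, cell death. Compounds scoring below 10 were considered active.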 Calls of active or inactive are those of the source.

The subject of the first experiment is HOP-92 NSCLC. As to the kind of experiment: NCI-60 one-dose screen, 48 h (100 = growth as untreated, 0 = no growth, -100 = all killed). The note with it: 10 µM unless noted.
`ClCCN(CCCl)C(c1ccccc1)c1ccc(Cl)cc1` (stereo unspecified): the growth is 57.4% (inactive). Regarding `Oc1ccccc1OB(Oc1ccccc1O)N(CCCl)CCCl`, the growth is 74.5% (inactive). In the case of `NC(Cc1ccc2c(c1)OCO2)c1ccc2c(c1)OCO2` (stereo unspecified), the growth is 63.1% (inactive). The same measure, in the same setting: the figure for `N#CC1c2ccccc2C=CN1C(=O)c1ccc(N(CCCl)CCCl)cc1` (stereo unspecified) is 81% (inactive); for `CSc1ccccc1NP1(=O)OCC(C)([N+](=O)[O-])CO1` (stereo unspecified) it is 89.4% (inactive); for `C/C(=N/OC(=O)N(C)C)c1cc(Cl)ccc1Cl` it is 107% (inactive).

For `O=S(=O)(O)c1ccc(-c2ccc([As](=O)(O)O)cc2)cc1`, the growth is -91% (active). For `O=[N+]([O-])c1cc([N+](=O)[O-])c(Cl)c(Cl)c1Cl`, the growth was 2.39% (active).

In the case of `C=CCC1(CC)C(=O)NC(=S)NC1=O`, the growth was 80.6% (inactive). On to `C/C(=N/OC(=O)N(C)C)c1ccc(Cl)cc1Cl`, for which the growth was 108% (inactive).

For the molecule `n1nc(-c2nonc2-c2nn[nH]n2)n[nH]1`, the growth is 104% (inactive).

In the case of `CNC(=O)Oc1ccccc1-c1ccccc1`, the growth is 101% (inactive). On to `O=[N+]([O-])c1ccc2cnn(CSP(=S)(c3ccccc3)c3ccccc3)c2c1`, for which the growth is 65.7% (inactive). Turning to `Clc1ccc(SSC(Cl)(Cl)Cl)cc1`, the growth is 84.8% (inactive). For the molecule `CC(=O)Nc1ccc(C=C2C(=O)NC(=O)NC2=O)cc1`, the growth is 91.5% (inactive).

The test system of another experiment is NCI-H522 lung. The description is as above. The note with it: 10 µM unless noted.
Turning to `ClCCN(CCCl)C(c1ccccc1)c1ccc(Cl)cc1` (stereo unspecified), the growth was 65% (inactive). As for `CCCCn1cc(C(=O)/C(C#N)=C/c2cc3ccccc3nc2Cl)c2cc(OC)ccc21`, the growth was 99.6% (inactive). With `CCCCNCCc1ccccn1`, the growth is 86.9% (inactive). With `CC(=O)C1C(=O)N(C)C(=O)N(C)C1=O`, the growth was 105% (inactive). On to `CC1(C)N=C(N)N=C(N)N1c1cccc(C(=O)Nc2cccc(S(=O)(=O)F)c2)c1`, for which the growth is 99.8% (inactive). Still for that read-out and setting: the result for `Oc1ccccc1OB(Oc1ccccc1O)N(CCCl)CCCl` reads -6.22% (active); that for `CSc1ccccc1NP1(=O)OCC(C)([N+](=O)[O-])CO1` (stereo unspecified), 103% (inactive); that for `C/C(=N/OC(=O)N(C)C)c1cc(Cl)ccc1Cl`, 83.5% (inactive).

For the molecule `CCC(C)[C@H]1O[C@]2(C=C[C@@H]1C)C[C@@H]1C[C@@H](C/C=C(\C)[C@@H](OC3C[C@H](OC)C(O[C@H]4C[C@H](OC)[C@@H](O)[C@H](C)O4)[C@H](C)O3)[C@@H](C)/C=C/C=C3\CO[C@@H]4[C@H](O)C(C)=C[C@@H](C(=O)O1)[C@]34O)O2` (stereo partly specified), the growth is -28.8% (active).

Take `O=C1NC(=O)C(CN2C(=O)C3(c4ccccc42)[C@H](Cl)C(=O)N3c2ccccc2)C(=O)N1` (stereo partly specified): the growth was 51.4% (inactive). The same measure, in the same setting: the result for `O=[N+]([O-])c1cc([N+](=O)[O-])c(Cl)c(Cl)c1Cl` reads -86.5% (active); that for `C=CCC1(CC)C(=O)NC(=S)NC1=O`, 93.5% (inactive); that for `C/C(=N/OC(=O)N(C)C)c1ccc(Cl)cc1Cl`, 83.6% (inactive). With `CCC[CH2][Sn]([CH2]CCC)([CH2]CCC)[O]C(=O)CC`, the growth is -81.2% (active). On the same count and under the same terms, the result for `n1nc(-c2nonc2-c2nn[nH]n2)n[nH]1` reads 101% (inactive); that for `CNC(=O)Oc1ccccc1-c1ccccc1`, 85.9% (inactive); that for `CC1(C)N=C(N)N=C(N)N1c1ccc(OCCCCOc2ccc(S(=O)(=O)F)cc2)c(Cl)c1`, 5.92% (active). Still for that read-out and setting: the result for `CCCCOC(=O)c1ccccc1C(=O)O.CCCCOC(=O)c1ccccc1C(=O)O.[Cu+2]` reads 95% (inactive). For the molecule `NC(=O)C(Cl)Cl`, the growth is 109% (inactive). On to `CCN(CC)c1ccc(C=C2C(=O)NC(=S)NC2=O)cc1`, for which the growth is 86.5% (inactive). Turning to `Clc1ccc(SSC(Cl)(Cl)Cl)cc1`, the growth was 107% (inactive).

For the molecule `[O]=[Sn]([CH]1CCCCC1)[CH]1CCCCC1`, the growth was -72.6% (active). Regarding `ClCCN(CCCl)c1nc(Cl)c(C2CC(c3ccccc3)=NN2c2ccccc2)s1` (stereo unspecified), the growth is 75.1% (inactive). Turning to `CC(=O)C1CCC2C3CC=C4CC(OC(=O)Cc5ccc(N(CCCl)CCCl)cc5)CCC4(C)C3CCC12C` (stereo unspecified), the growth was 80% (inactive). `Cc1ccccc1O`: the growth was 99% (inactive). For the molecule `CC(=O)Nc1ccc(C=C2C(=O)NC(=O)NC2=O)cc1`, the growth is 104% (inactive).

The values are drawn from PubChem BioAssay (NCI).
